Assay results reported in PubChem BioAssay (NCI).
Compounds without any hit were thinned out: in the full panel of roughly 79,000, 15% have a hit. Calls of active or inactive are those of the source. Cut-off read from the data, not from the text of the source: active = growth inhibition above about 70%; inactive = the rest.

Key:
[1] = NCI Yeast Anticancer Drug Screen. Data for the rad52 strain (AID 147);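 note: 0% = growth of vehicle-treated control cultures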; settings: S. cerevisiae rad52 mutant growth inhibition, active compounds read high
Outline: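 Screen used a yeast mutant impaired in DNA repair. After compound exposure, growth was measured. Values reflect inhibition compared with vehicle-treated cells.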

[2] = NCI Yeast Anticancer Drug Screen. Data for the wt1 strain (AID 149);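 note: 0% = growth of vehicle-treated wt1 cultures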; settings: S. cerevisiae wt1 strain (SPY 50644) growth inhibition, active compounds read high
Outline: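 Measured: growth of wt1 yeast under compound versus vehicle treatment, reported as inhibition.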

[3] = NCI Yeast Anticancer Drug Screen. Data for the rad50EPP+ strain (AID 151);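 note: 0% = growth of vehicle-treated control cultures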; settings: S. cerevisiae rad50 mutant strain, active compounds read high
Outline: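 Exposing the rad50EPP+ strain to each compound, growth was compared with vehicle-only cultures to give inhibition.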

[4] = NCI Yeast Anticancer Drug Screen. Data for the rad50 strain (AID 155);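 note: 0% = growth of vehicle-only cultures of the same strain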; settings: S. cerevisiae rad50 strain growth inhibition, active compounds read high
Outline: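 Growth of the mutant yeast was measured after compound exposure and referenced to vehicle-treated cultures.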

[5] = NCI Yeast Anticancer Drug Screen. Data for the mec2-1 strain (AID 157); settings: S. cerevisiae mec2-1 strain, active compounds read high
Outline: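 Readout is yeast growth inhibition, normalised to vehicle-treated controls, in the mec2-1 strain exposed to compound.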

[6] = NCI Yeast Anticancer Drug Screen. Data for the rad14 strain (AID 159);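 note: 0% = growth of vehicle-treated control cultures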; settings: S. cerevisiae rad14 strain growth inhibition, active compounds read high
Outline: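 Here, inhibition of yeast growth was measured after compound exposure, using a strain with a genetic defect in DNA damage repair and vehicle-treated cultures as the reference.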

[7] = NCI Yeast Anticancer Drug Screen. Data for the sgs1 mgt1 strain (AID 161);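 note: 0% = growth of cultures given vehicle only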; settings: S. cerevisiae sgs1 mgt1 strain, active compounds read high
Outline: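 Compounds are added to genetically altered yeast, and growth is compared with cultures given vehicle alone to give percent inhibition.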

[8] = NCI Yeast Anticancer Drug Screen. Data for the CLN2oe strain (AID 163);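 note: 0% = growth of vehicle-only control cultures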; settings: S. cerevisiae CLN2oe strain, active compounds read high
Outline: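 Values reflect how much compound exposure reduced yeast growth, referenced to vehicle-exposed cells. Assay organism is a strain with a defined genetic change affecting cell-cycle control.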

[9] = NCI Yeast Anticancer Drug Screen. Data for the cln2 rad14 strain (AID 165);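 note: 0% = growth equal to vehicle treated cultures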; settings: S. cerevisiae cln2 rad14 strain, active compounds read high
Outline: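 Relative to vehicle controls, growth inhibition of compound-treated cln2 rad14 yeast was recorded.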

[10] = NCI Yeast Anticancer Drug Screen. Data for the bub3 strain (AID 167); settings: S. cerevisiae bub3 mutant strain, active compounds read high
Outline: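 Whole-cell yeast assay. The mutant strain was incubated with compounds, and growth inhibition was determined by comparison with vehicle-treated cells.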

[11] = NCI Yeast Anticancer Drug Screen. Data for the wt2 strain (AID 169);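 note: 0% = growth of vehicle-treated yeast cultures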; settings: S. cerevisiae wt2 strain growth inhibition, active compounds read high
Outline: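 Values express reduction in yeast growth under compound treatment, referenced to vehicle-treated cells.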

[12] = NCI Yeast Anticancer Drug Screen. Data for the mlh1 strain (AID 171);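 note: 0% = growth of vehicle-treated control cultures of the same strain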; settings: S. cerevisiae mlh1 strain growth inhibition, active compounds read high
Outline: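 Steps: expose the defined-mutant yeast strain to compound; expose a parallel culture to vehicle; measure growth; express compound effect as inhibition relative to the vehicle culture.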

[13] = NCI Yeast Anticancer Drug Screen. Data for the sgs1 strain (AID 173);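 note: 0% = growth of vehicle-only control cultures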; settings: S. cerevisiae sgs1 mutant, active compounds read high
Outline: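 Treat defined-mutant yeast with compound; measure growth; calculate inhibition relative to vehicle-treated cells.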

[14] = NCI Yeast Anticancer Drug Screen. Data for the mlh1 rad18 strain (AID 175); settings: S. cerevisiae mlh1 rad18 strain growth inhibition, active compounds read high
Outline: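 Test agents were incubated with a yeast strain of defined genotype (DNA damage repair defect). Inhibition of growth was derived by comparison with vehicle-exposed cultures.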

[15] = NCI Yeast Anticancer Drug Screen. Data for the rad18 strain (AID 177); settings: S. cerevisiae rad18 mutant growth inhibition, active compounds read high
Outline: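 A genetically defined yeast mutant impaired in DNA damage repair was treated with test compounds, then its growth was measured against cultures receiving vehicle alone.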

[16] = at 5.0 µM (retest, dose inferred, filed as 0.5)
[17] = at 50.0 µM (retest, dose inferred, filed as 5.0)

Measured: growth inhibition

CCOC(=O)c1cc([N+](=O)[O-])cc([N+](=O)[O-])c1Sc1ncnc2nc[nH]c12
inactive: [1]; at 1.2 µM 13% | [1]; at 3.7 µM 2% | [1]; at 11.0 µM 11% | [1]; at 33.0 µM 62% | [2]; at 1.2 µM -29% | [2]; at 3.7 µM -44% | [2]; at 11.0 µM -32% | [2]; at 33.0 µM 50% | [3]; at 1.2 µM -6% | [3]; at 3.7 µM -11% | [3]; at 11.0 µM 13% | [3]; at 33.0 µM 62% | [4]; at 1.2 µM -15% | [4]; at 3.7 µM -15% | [4]; [16] 36% | [4]; at 11.0 µM 1% | [4]; at 33.0 µM 68% | [4]; at 50.0 µM 36% | [5]; at 1.2 µM -33% | [5]; at 3.7 µM -28% | [5]; [16] 22% | [5]; at 11.0 µM -2% | [5]; at 33.0 µM 65% | [5]; [17] 69% | [5]; at 50.0 µM 60% | [6]; at 1.2 µM -30% | [6]; at 3.7 µM -21% | [6]; at 11.0 µM -9% | [6]; at 33.0 µM 66% | [7]; [16] 52% | [7]; at 50.0 µM 62% | [8]; at 1.2 µM -19% | [8]; at 3.7 µM -33% | [8]; at 11.0 µM -23% | [8]; at 33.0 µM 54% | [9]; [16] 5% | [9]; [17] -16% | [10]; at 1.2 µM -26% | [10]; at 3.7 µM -12% | [10]; [16] 38% | [10]; at 11.0 µM -11% | [10]; at 50.0 µM 59.5% | [11]; at 1.2 µM -29% | [11]; at 3.7 µM -22% | [11]; at 11.0 µM -24% | [11]; at 33.0 µM 18% | [12]; at 1.2 µM -31% | [12]; at 3.7 µM 2% | [12]; at 11.0 µM 2% | [13]; at 1.2 µM -11% | [13]; at 3.7 µM -5% | [13]; at 11.0 µM 2% | [14]; [16] 42% | [15]; at 1.2 µM -18% | [15]; at 3.7 µM -7% | [15]; at 11.0 µM 28%
active: [1]; at 100.0 µM 95% | [2]; at 100.0 µM 97% | [3]; at 100.0 µM 82% | [4]; [17] 75% | [4]; at 100.0 µM 96% | [5]; at 100.0 µM 97% | [6]; at 100.0 µM 97% | [7]; [17] 75% | [8]; at 100.0 µM 97% | [9]; at 50.0 µM 77.2% | [10]; at 33.0 µM 70% | [10]; [17] 70% | [10]; at 100.0 µM 96% | [11]; at 100.0 µM 96% | [12]; at 33.0 µM 85% | [12]; at 100.0 µM 97% | [13]; at 33.0 µM 74% | [13]; at 100.0 µM 96% | [14]; [17] 89% | [14]; at 50.0 µM 78.5% | [15]; at 33.0 µM 81% | [15]; at 100.0 µM 97%

Cc1ccc(NN(NC(=O)OC(C)C)C(=O)OC(C)C)cc1
active: [14]; at 50.0 µM 78.8%
inactive: [1]; at 1.2 µM -2% | [1]; at 3.7 µM -2% | [1]; at 11.0 µM 0% | [1]; at 33.0 µM 8% | [1]; at 100.0 µM 17% | [2]; at 1.2 µM 2% | [2]; at 3.7 µM 7% | [2]; at 11.0 µM 4% | [2]; at 33.0 µM 7% | [2]; at 100.0 µM 11% | [3]; at 1.2 µM 5% | [3]; at 3.7 µM 13% | [3]; at 11.0 µM 25% | [3]; at 33.0 µM 50% | [3]; at 100.0 µM 64% | [4]; at 1.2 µM -1% | [4]; at 3.7 µM 0% | [4]; [16] 3% | [4]; at 11.0 µM -1% | [4]; at 33.0 µM 8% | [4]; [17] 35% | [4]; at 50.0 µM 23.1% | [4]; at 100.0 µM 13% | [5]; at 1.2 µM 3% | [5]; at 3.7 µM 5% | [5]; [16] 1% | [5]; at 11.0 µM 8% | [5]; at 33.0 µM 13% | [5]; [17] 5% | [5]; at 50.0 µM 6.1% | [5]; at 100.0 µM 15% | [6]; at 1.2 µM -2% | [6]; at 3.7 µM -1% | [6]; at 11.0 µM -1% | [6]; at 33.0 µM 1% | [6]; at 100.0 µM 8% | [7]; [16] 15% | [7]; [17] 19% | [7]; at 50.0 µM 29.6% | [8]; at 1.2 µM -3% | [8]; at 3.7 µM -11% | [8]; at 11.0 µM -5% | [8]; at 33.0 µM 1% | [8]; at 100.0 µM 5% | [9]; [16] 14% | [9]; [17] 27% | [9]; at 50.0 µM 28.6% | [10]; at 1.2 µM -5% | [10]; at 3.7 µM -3% | [10]; [16] 17% | [10]; at 11.0 µM -1% | [10]; at 33.0 µM 6% | [10]; [17] 38% | [10]; at 50.0 µM 2.1% | [10]; at 100.0 µM 17% | [11]; at 1.2 µM -1% | [11]; at 3.7 µM -1% | [11]; at 11.0 µM 0% | [11]; at 33.0 µM 7% | [11]; at 100.0 µM 11% | [12]; at 1.2 µM 0% | [12]; at 3.7 µM 2% | [12]; at 11.0 µM 5% | [12]; at 33.0 µM 7% | [12]; at 100.0 µM 8% | [13]; at 1.2 µM 1% | [13]; at 3.7 µM 1% | [13]; at 11.0 µM 5% | [13]; at 33.0 µM 14% | [13]; at 100.0 µM 15% | [14]; [16] 16% | [14]; [17] 62% | [15]; at 1.2 µM -3% | [15]; at 3.7 µM -4% | [15]; at 11.0 µM 1% | [15]; at 33.0 µM 12% | [15]; at 100.0 µM 21%
